Screening results (PubChem)
Jurkat NFkB inh – lowers PMA/ionomycin-induced NF-kB signal in Jurkat cells; PMA/ionomycin-induced NF-kB luciferase reporter, luminescence; inhibition, % at 4 µM; 0.53% of 330,000 active; in the data active means inhibition above about 50%
Mdm2-MdmX inh – disrupts the human Mdm2-MdmX interaction; inhibition, % at 8 µM; 3% of 330,000 active; SaOS-2 split-luciferase Mdm2/MdmX complementation, luminescence;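 active means inhibition of at least 50% at 8 µM in the primary screen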
Beta cell apopt – blocks beta cell apoptosis; AID 435005; INS-1E cytokine-induced death, ATP luminescence, 48 h; percent of positive-control rescue, neutral wells zero; protection from apoptosis, % (concentration not given with the values); 0.8% of 300,000 active;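 active means Every replicate reaches about 75%, or at least half do and their mean reaches it too, limit read from the data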;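 further: 0% = cytokine-treated negative control wells and 100% = positive control rescue; higher means more ATP so stronger rescue from cytokine killing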
Gli-Sufu block – antagonists of Gli-Sufu signaling. inhibition, % at 5 µM. Sufu-KO-LIGHT fibroblasts, Gli luciferase reporter luminescence. 0.74% of 340,000 active;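 active means inhibition above about 55%, limit read from the data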;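 further: 0% = DMSO-treated cells and 100% = wells with medium but no cells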
CSC inhib – cancer stem cell inhibition; cancer stem cell-like cells viability, luminescence; inhibition, % at 7.5 µM; 1.1% of 300,000 active; in the data active means inhibition above about 75%; tested in HMLE shEcad cells
697 NFkB inh – lowers PMA/ionomycin-induced NF-kB signal in 697 B cells. 697 B-cell NF-kB luciferase reporter, 16 h. AID 435022. inhibition, % at 4 µM. 0.33% of 330,000 active; in the data active means inhibition above about 35%
697 NFkB conf – inhibitors of the PMA/ionomycin-induced NF-kB reporter in 697 B cells, retest | shares compounds with 697 NFkB inh | inhibition, % at 4 µM | AID 449746 | 35% of 2,000 active | 697 B-cell NF-kB luciferase, 16 h; in the data active means inhibition mostly above about 28%, no sharp cut-off; inactive means mostly below about 22%
Numbers without * were called inactive; · = no result shown. Sampled rows, rich in hits. Any-hit rate of the full collection: about 4.5%.

SMILES	Jurkat NFkB inh	Mdm2-MdmX inh	Beta cell apopt	Gli-Sufu block	CSC inhib	697 NFkB inh	697 NFkB conf
CCOC(=O)c1[nH]c2c(c1C)C(=O)CC(c1ccc(OC)c(OC)c1)C2 (centres undefined)	-8.2	6.3	1.2	8.9	-0.3	-12.0	·
O=[N+]([O-])c1ccn(-c2nc(-c3ccccc3)cc(C(F)(F)F)n2)n1	-10.8	21.9	-7.7	-7.8	3.0	38.9*	2.6
C/C(=N\Nc1ccc(C(=O)O)cc1)c1ccc(Cl)s1	-100.0	-49.5	-2.7	-71.7	-8.7	-299.0	-267.6
O=C(O)CCC(=O)c1ccc2c(c1)CCCC2	7.2	1.0	-2.3	·	2.4	35.4*	-4.2
CCOC(=O)C1CCN(c2ncnc3c2cnn3-c2ccc(Cl)cc2)CC1	24.2	17.0	-2.3	33.8	-14.3	60.9*	66.8*
CC1CN(CC(=O)Nc2ccc(S(N)(=O)=O)cc2)CC(C)O1 (centres undefined)	-11.0	-26.7	·	44.7	-0.2	5.7	·
CCC1=Nc2cc(C(=O)NCCN3CCOCC3)ccc2Sc2ccc(C)cc21	-6.4	-37.4	2.6	-5.0	10.9	-9.9	·
COc1ccc(CCNC(=O)c2nnn(-c3ccccc3OC)c2N)cc1OC	-3.0	21.1	-1.2	-12.3	-6.6	1.2	·
Nc1nc2ccc(Cl)cc2c2nc(-c3ccco3)nn12	15.0	44.7	10.8	·	4.4	35.9*	28.4*
CN1CCN(C(=O)c2ccccc2N(Cc2ccccc2)S(=O)(=O)c2ccccc2)CC1	13.7	-4.4	·	16.6	-8.7	40.4*	25.1*
C[C@@H]1CC[C@]2(C(=O)O)CC[C@]3(C)C(=CCC4[C@@]5(C)CC[C@H](O)[C@@](C)(C(=O)O)C5CC[C@]43C)C2[C@]1(C)O (some centres undefined)	-9.0	-4.4	-9.1	-9.0	-14.0	17.8	·
CCOc1cc(C(=O)Nc2ccc3c4c(cccc24)C(=O)N3CC)cc(OCC)c1OCC	-8.9	25.3	-4.7	23.8	6.8	3.7	·
CC(NC(=O)C1CCC(CNc2c(N3CCCCC3)c(=O)c2=O)CC1)c1ccccc1 (centres undefined)	12.1	15.9	-3.9	-6.1	-11.5	35.9*	-10.7
COc1ccc(NC(=O)c2cc(-c3ccccn3)nc3ccccc23)cc1S(=O)(=O)N(C)C	18.2	49.0	2.4	0.7	·	39.2*	46.2*
Cc1ccc(C)c(Nc2nn3c(=O)c4ccc(C(=O)NCc5cccnc5)cc4nc3s2)c1	6.2	36.8	-1.0	10.1	60.2	43.3*	20.8
Cc1ccc(S(=O)(=O)/C(=C\N(C)C)c2cnc(Cl)s2)cc1	9.8	-1.5	-1.8	-5.5	2.7	36.3*	22.6
CCN(CC)CCN(C(=O)c1ccc2c(c1)CCCC2)c1nc2c(C)cccc2s1	-0.4	32.2	8.2	34.9	29.6	3.6	·
COc1cc(/C=C(/NC(=O)c2ccccc2)C(=O)Nc2ccccc2)c([N+](=O)[O-])cc1OC	-9.3	2.7	4.4	1.2	0.9	-33.4	·
O=C(CCC(=O)c1ccc(Cl)cc1)OCc1nc2ccsc2c(=O)[nH]1	25.1	23.1	·	3.2	-12.8	8.6	·
CC12CCC(=O)N1C(C(=O)Nc1cc(S(=O)(=O)N3CCCCCC3)ccc1OCC(F)(F)F)CS2 (centres undefined)	6.6	11.3	-1.0	2.0	-4.1	3.1	·
Cc1ccc(NC(=O)Cn2c(=O)oc3ccccc32)c(C)c1	-17.2	14.5	3.5	13.3	-11.8	3.0	·
Cc1ccc(C(=O)N[C@H](C(=O)NC2CCCCC2)C(C)C)cc1	-5.0	16.5	1.6	-8.9	-15.1	-31.7	·
Cc1ccc(C)c(OCc2ccc(C(=O)NN)o2)c1	-6.5	21.4	1.0	8.0	-6.5	45.8*	31.9*
COc1ccc(CCN2CC(C(=O)OCc3ccccc3Cl)CC2=O)cc1OC (centres undefined)	·	·	·	-6.7	·	·	·
Brc1cc2[nH]cnc2c2ccccc12	-0.9	18.6	-20.5	21.8	4.1	38.8*	25.6
SMILES	Jurkat NFkB inh	Mdm2-MdmX inh	Beta cell apopt	Gli-Sufu block	CSC inhib	697 NFkB inh	697 NFkB conf
O=C(O)CCn1nnc(-c2cccs2)n1	-8.5	-4.5	-6.4	-22.7	13.5	1.0	·
COc1cc2ccccc2cc1C(=O)OCC(=O)c1c(N)n(C)c(=O)n(C)c1=O	-1.6	7.3	0.2	1.9	-14.0	32.5	·
CC1CCCC(C)N1CCCNC(=O)c1csc2c1CCCCC2 (centres undefined)	-8.5	-11.9	-2.3	·	3.8	-38.6	·
OCCN1CCN(Cc2cc(Cl)c3cccnc3c2O)CC1	-2.5	44.3	2.6	-2.7	22.5	-11.0	·
COc1ccc(/C=C2\SC(=S)N(CCC(=O)Nc3ccc(O)cc3)C2=O)cc1	-2.0	17.2	·	-0.9	7.2	47.5*	37.5*
CCOc1ccccc1NC(=S)N1CCN(c2cccc(OC)c2)CC1	19.0	6.4	0.2	32.8	5.8	-0.5	·
O=C(O)c1cccc(S(=O)(=O)N2CCC(n3nnc4cc(C(F)(F)F)ccc43)CC2)c1	-10.0	-31.0	4.4	-9.9	·	-15.8	·
CC1(C)Cc2c(sc(NC(=O)Cc3ccccc3)c2C#N)CO1	19.0	24.4	-4.0	9.7	-0.8	41.2*	23.2
Cc1cc(C)cc(-n2ncc3c2CCCC3NC(=O)CN2CCCCC2=O)c1 (centres undefined)	8.0	-1.6	-4.7	10.8	5.5	16.2	·
COc1ccc(C2=Nn3c(nnc3-c3ccccc3)SC2)cc1OC	17.8	33.5	-5.8	-2.5	15.7	-4.9	·
CCOC(=O)C1CCCc2c1[nH]c1ccc(Cl)cc21 (centres undefined)	-26.7	16.2	·	5.0	2.5	-426.6	-14.9
CCCCNC(=S)Nc1cccc2cnccc12	-4.6	-1.4	0.9	6.2	-6.9	-26.4	·
O=C(NCc1ccccc1)C(c1ccncc1)N(C(=O)c1ccccn1)c1ccccc1 (centres undefined)	-11.9	23.5	-2.1	-34.3	·	-11.0	·
Clc1ccc2nc(N3CCN(c4ccccc4)CC3)sc2c1	-138.5	-133.4	-1.0	-115.0	5.3	-271.1	-207.9
